Experimental data published in ChEMBL document CHEMBL4513146, “CO-ADD screening of Karazin Kharkiv National University (Ukraine) compounds”.
Entries with a potency or affinity are not part of this list.

Experiments:
[1] = tested on: Klebsiella pneumoniae; details: Concentration 32 ug.mL-1;; ASSAY_TEST Inhibition of Bacterial Growth; detection method Absorption (OD600); MEDIA CAMHB; plate type 384well; NBS; CORNING #3640; time 18 hr
[2] = tested on: Candida albicans; details: Concentration 32 ug.mL-1; ASSAY_TEST Inhibition of Fungal Growth; detection method Absorption (OD530)
[3] = tested on: Cryptococcus neoformans; details: Concentration 32 ug.mL-1; ASSAY_TEST Inhibition of Fungal Growth; detection method Resazurin; Absorption (OD600-OD570); plate type 384well; NBS; CORNING #3640

Row | Structure (SMILES) | Inhibition [1] | Inhibition [2] | Inhibition [3]
1 | O=C(Cn1nc2c(N3CCOCC3)nc3ccccc3n2c1=O)NCc1ccccc1Cl | -0.61% | 6.61% | -3.24%
2 | CCOc1ccc(-n2ccn3c(SCC(=O)Nc4ccc5c(c4)OCCO5)nnc3c2=O)cc1 | 3.14% | 6.39% | -10.75%
3 | O=C(Cn1nc2ccc(SCc3ccc(Cl)cc3)nn2c1=O)Nc1cccc(F)c1 | -5.89% | 31.36% | -11.95%
4 | COc1ccc(C(=O)CSc2nnc3c(=O)n(-c4cccc(OC)c4)ccn23)cc1 | 12.72% | 5.69% | -12.42%
5 | CCc1ccc(N(Cc2cccc(Cl)c2)S(=O)(=O)c2cccn3c(C)nnc23)cc1 | 7.34% | 9.1% | -5.8%
6 | CC(C)CCNC(=O)CSc1nnc2c(=O)n(-c3ccc(F)cc3)ccn12 | 11.65% | 4.94% | -13.8%
7 | COc1cccc(CNC(=O)Cn2nc3c4cc(-c5cc(C)ccc5C)nn4ccn3c2=O)c1OC | 6.77% | -1.47% | -13.57%
8 | Cc1ccc(NC(=O)Cn2nc3ccc(SCc4ccc(Cl)cc4)nn3c2=O)c(C)c1 | 5.23% | 4.69% | -27.61%
9 | Cc1cc(C)cc(N(Cc2ccc(F)cc2)S(=O)(=O)c2cccn3cnnc23)c1 | 7.95% | 1.02% | -10.98%
10 | CCCn1c(=O)c2sccc2n2c(=O)n(CC(=O)c3ccc(OC)c(OC)c3)nc12 | 5.35% | -1.4% | -6.57%
11 | CCc1ccccc1Sc1nccn2c(=O)n(CC(=O)N3CCN(c4ccc(F)cc4)CC3)nc12 | 3.21% | 4.71% | -7.3%
12 | Cc1nnc2c(S(=O)(=O)N(Cc3ccccc3)c3ccc(C(C)C)cc3)cccn12 | 8.51% | -1.81% | -8.23%
13 | CCc1ccccc1Sc1nccn2c(=O)n(CC(=O)Nc3ccc(C)cc3C)nc12 | 5.62% | 1.23% | -14.18%
14 | CCCc1nnc2c(=O)n(CC(=O)Nc3cccc(Br)c3)c3ccccc3n12 | 0.59% | 0.12% | -38.92%
15 | Cc1ccc(-c2cc3c4nn(CC(=O)Nc5ccc6c(c5)OCO6)c(=O)n4ccn3n2)cc1 | 10% | 9.65% | -32.25%
16 | COc1cc(NC(=O)Cn2nc3c(SC4CCCCC4)nccn3c2=O)cc(OC)c1 | 18.11% | 13.52% | -27.94%
17 | COc1ccc(C(=O)CSc2nnc3c(=O)n(-c4ccc(F)cc4)ccn23)cc1 | 10.95% | 4.42% | -10%
18 | CCc1cccc(NC(=O)CSc2nnc3c(=O)n(-c4cccc(OC)c4)ccn23)c1 | 7.34% | 13.59% | -2.76%
19 | Cc1ccc(NC(=O)CSc2nc3ccccc3n3c(C)nnc23)cc1C | -6.18% | 44.31% | -14.42%
20 | COC(=O)c1ccc(NC(=O)Cn2nc3c(Oc4ccccc4C)nccn3c2=O)cc1 | -1.16% | 1.31% | -4.07%
21 | CC(C)CCNC(=O)Cn1nc2n(CC(C)C)c(=O)c3sccc3n2c1=O | 9.99% | -0.63% | -16.87%
22 | Cc1cccc(-c2nc(CSc3nc4ccccc4n4c(C(C)C)nnc34)c(C)o2)c1 | 12.8% | 8.07% | -24.07%
23 | COc1ccc(-c2cc3c4nn(CC(=O)Nc5ccccc5)c(=O)n4ccn3n2)cc1 | 8.66% | 6.28% | -7.06%
24 | CCOC(=O)c1ccc(NC(=O)Cn2nc3ccc(SCc4ccc(Cl)cc4)nn3c2=O)cc1 | 5.68% | 34.69% | -19.64%
25 | Cc1cccc(N(C)C(=O)Cn2nc3cc(C)nc(Nc4ccc(C)c(F)c4)n3c2=O)c1 | 20.18% | 4.24% | -1.47%
26 | Cc1cc(C)c(C(=O)CSc2nnc3c(=O)n(-c4ccc(F)c(F)c4)ccn23)cc1C | 9.61% | 5.94% | -8.7%
27 | COc1ccc(N(Cc2ccc(OC)c(F)c2)S(=O)(=O)c2ccc3nncn3c2)cc1 | 12.76% | 2.89% | 0.06%
28 | Cc1cc(Nc2ccc(F)cc2)nc2nn(CCc3ccccc3)c(=O)n12 | 16.97% | 1.44% | -10.99%
